Results: PubChem BioAssay AID1159580 (chemical genetic matrix, 2015)
Values joined by “and” are separate entries in the source; they are usually repeats but may differ in a detail not shown here. Equal entries are not always repeated. The campaign covered roughly 5,500 compounds. About 2,000 (36%) were called active. Roughly 18% stayed inconclusive and do not appear here. No stated cut-off is given here; in the data, active means normalized growth mostly below about 0.91 (no sharp cut-off); inconclusive means no clear call, values can overlap the other calls; inactive means mostly above about 0.92. The list shows a part of the results.

Experiment: chemical genetic growth profiling, strain panel (AID 1159580);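 further: tested at 20 µM; growth read once vehicle control cultures reached saturation at 30 °C; 1 = growth at the plate median or of vehicle wells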
Conditions: S. cerevisiae deletion strains, growth OD

Measured: normalized growth

CC1CCC(NC(=O)N(CCCl)N=O)CC1 (stereo not drawn)
active: locus YAL021C, strain ccr4, stronger effect = lower value 0.899 | locus YAL026C, strain drs2, stronger effect = lower value 0.24 | locus YAL030W, strain snc1, stronger effect = lower value 0.796 | locus YBR009C, strain hhf1, stronger effect = lower value 0.244 | locus YBR023C, strain chs3, stronger effect = lower value 0.876 | locus YBR171W, strain sec66, stronger effect = lower value 0.68 | locus YBR231C, strain swc5, stronger effect = lower value 0.755 | locus YBR279W, strain paf1, stronger effect = lower value 0.863 | locus YCL011C, strain gbp2, stronger effect = lower value 0.095 | locus YCL016C, strain dcc1, stronger effect = lower value 0.703 | locus YCL061C, strain MRC1, stronger effect = lower value 0.335 | locus YCL069W, strain vba3, stronger effect = lower value 0.834 | locus YCR088W, strain abp1, stronger effect = lower value 0.182 | locus YDR001C, strain nth1, stronger effect = lower value 0.678 | locus YDR137W, strain rgp1, stronger effect = lower value 0.718 | locus YDR159W, strain sac3, stronger effect = lower value 0.852 | locus YDR334W, strain swr1, stronger effect = lower value 0.187 | locus YDR392W, strain spt3, stronger effect = lower value 0.126 | locus YDR502C, strain sam2, stronger effect = lower value 0.859 | locus YEL003W, strain gim4, stronger effect = lower value 0.0715 | locus YEL037C, strain rad23, stronger effect = lower value 0.865 | locus YEL061C, strain CIN8 (second series), stronger effect = lower value 0.339 | locus YER015W, strain faa2, stronger effect = lower value 0.593 | locus YER016W, strain bim1, stronger effect = lower value 0.895 | locus YER155C, strain BEM2 (second series), stronger effect = lower value 0.112 | locus YFR010W, strain ubp6, stronger effect = lower value 0.85 | locus YGL173C, strain kem1, stronger effect = lower value 0.895 | locus YGL227W, strain vid30, stronger effect = lower value 0.07 | locus YGL240W, strain doc1, stronger effect = lower value 0.8 | locus YGL253W, strain hxk2, stronger effect = lower value 0.771 | locus YHR013C, strain ard1, stronger effect = lower value 0.578 | locus YHR027C, strain rpn1, stronger effect = lower value 0.695 | locus YHR142W, strain chs7, stronger effect = lower value 0.476 | locus YIL125W, strain kgd1, stronger effect = lower value 0.929 | locus YJL092W, strain hpr5, stronger effect = lower value 0.644 | locus YJL095W, strain BCK1 (second series), stronger effect = lower value 0.887 | locus YJL115W, strain asf1, stronger effect = lower value 0.622 | locus YJL129C, strain trk1, stronger effect = lower value 0.196 | locus YJL164C, strain tpk1, stronger effect = lower value 0.545 | locus YJL166W, strain qcr8, stronger effect = lower value 0.427 | locus YJR043C, strain POL32, stronger effect = lower value 0.662 | locus YKL085W, strain MDH1 (second series), stronger effect = lower value 0.912 | locus YKL085W, strain MDH1, stronger effect = lower value 0.912 | locus YKR001C, strain vps1, stronger effect = lower value 0.841 | locus YKR026C, strain gcn3, stronger effect = lower value 0.225 | locus YKR091W, strain srl3, stronger effect = lower value 0.81 | locus YLL026W, stronger effect = lower value 0.289 | locus YLL041C, strain sdh2, stronger effect = lower value 0.657 | locus YLR027C, strain aat2, stronger effect = lower value 0.344 | locus YLR221C, strain rsa3, stronger effect = lower value 0.0809 | locus YLR258W, strain gsy2, stronger effect = lower value 0.728 | locus YLR262C, strain YPT6 (second series), stronger effect = lower value 0.635 | locus YLR320W, strain mms22, stronger effect = lower value 0.232 | locus YLR342W, strain FKS1, stronger effect = lower value 0.819 | locus YLR357W, strain rsc2, stronger effect = lower value 0.549 | locus YLR418C, strain cdc73, stronger effect = lower value 0.554 | locus YML120C, strain ndi1, stronger effect = lower value 0.128 | locus YMR058W, strain fet3, stronger effect = lower value 0.216 | locus YMR125W, strain sto1, stronger effect = lower value 0.0911 | locus YMR129W, stronger effect = lower value 0.0909 | locus YMR205C, strain PFK2, stronger effect = lower value 0.728 | locus YNL071W, strain lat1, stronger effect = lower value 0.0878 | locus YNL209W, strain ssb2, stronger effect = lower value 0.798 | locus YNL248C, strain rpa49, stronger effect = lower value 0.0991 | locus YNL307C, strain MCK1, stronger effect = lower value 0.89 | locus YNL322C, strain KRE1 (second series), stronger effect = lower value 0.121 | locus YOR001W, strain rrp6, stronger effect = lower value 0.084 | locus YOR070C, strain gyp1, stronger effect = lower value 0.658 | locus YOR083W, strain WHI5, stronger effect = lower value 0.598 | locus YOR106W, strain vam3, stronger effect = lower value 0.598 | locus YOR184W, strain ser1, stronger effect = lower value 0.161 | locus YOR265W, strain rbl2, stronger effect = lower value 0.894 | locus YOR270C, strain vph1, stronger effect = lower value 0.503 | locus YOR290C, strain snf2, stronger effect = lower value 0.853 | locus YPL051W, strain arl3, stronger effect = lower value 0.816 | locus YPL078C, strain atp4, stronger effect = lower value 0.878 | locus YPL106C, strain sse1, stronger effect = lower value 0.823 | locus YPL240C, strain hsp82, stronger effect = lower value 0.795 | strain wtn01, stronger effect = lower value 0.858
inactive: locus YBL061C, strain skt5, stronger effect = lower value 0.965 | locus YBR021W, strain FUR4, stronger effect = lower value 1.02 | locus YBR229C, strain ROT2, stronger effect = lower value 0.998 | locus YCL029C, strain bik1, stronger effect = lower value 1.01 | locus YDL005C, strain med2, stronger effect = lower value 0.952 | locus YDL035C, strain GPR1, stronger effect = lower value 0.946 | locus YDL040C, strain nat1, stronger effect = lower value 0.983 | locus YDL074C, strain BRE1, stronger effect = lower value 0.874 | locus YDL101C, strain DUN1, stronger effect = lower value 0.995 | locus YDL134C, strain PPH21, stronger effect = lower value 0.995 | locus YDL185W, strain tfp1, stronger effect = lower value 1.01 | locus YDL192W, strain arf1, stronger effect = lower value 1 | locus YDR069C, strain doa4, stronger effect = lower value 0.958 | locus YDR101C, strain arx1, stronger effect = lower value 0.99 | locus YDR150W, strain NUM1, stronger effect = lower value 0.998 | locus YDR162C, strain NBP2, stronger effect = lower value 0.968 | locus YDR195W, strain ref2 0.994 | locus YDR297W, strain sur2, stronger effect = lower value 0.951 | locus YDR318W, strain mcm21, stronger effect = lower value 0.979 | locus YDR335W, strain msn5, stronger effect = lower value 0.933 | locus YDR388W, stronger effect = lower value 1.01 | locus YEL061C, strain CIN8, stronger effect = lower value 0.992 | locus YER110C, stronger effect = lower value 1.01 | locus YER111C, strain swi4, stronger effect = lower value 0.961 | locus YER155C, strain BEM2, stronger effect = lower value 1 | locus YER167W, strain BCK2, stronger effect = lower value 0.938 | locus YGL078C, strain dbp3, stronger effect = lower value 0.957 | locus YGL086W, strain mad1, stronger effect = lower value 0.937 | locus YGL167C, strain pmr1, stronger effect = lower value 0.98 | locus YGL248W, strain PDE1, stronger effect = lower value 1 | locus YGR135W, strain pre9, stronger effect = lower value 0.935 | locus YGR252W, strain gcn5, stronger effect = lower value 0.993 | locus YHR030C, strain SLT2, stronger effect = lower value 0.991 and 0.89 | locus YHR079C, strain IRE1 (second series), stronger effect = lower value 1 | locus YHR079C, strain IRE1, stronger effect = lower value 0.866 | locus YHR094C, strain hxt1, stronger effect = lower value 1.01 | locus YHR129C, strain ARP1, stronger effect = lower value 0.974 | locus YHR200W, strain rpn10, stronger effect = lower value 0.982 | locus YIL066C, strain RNR3, stronger effect = lower value 0.949 | locus YIL073C, strain SPO22, stronger effect = lower value 1.02 | locus YIR030C, strain dcg1, stronger effect = lower value 0.995 | locus YJL095W, strain BCK1, stronger effect = lower value 0.928 and 0.908 | locus YJL134W, strain LCB3, stronger effect = lower value 0.997 | locus YJL154C, strain vps35, stronger effect = lower value 0.975 | locus YJL168C, strain set2, stronger effect = lower value 1.01 | locus YJL187C, strain SWE1 (second series), stronger effect = lower value 1 | locus YJR066W, strain TOR1, stronger effect = lower value 0.894 | locus YKL009W, strain mrt4, stronger effect = lower value 0.921 | locus YKL068W, stronger effect = lower value 0.983 | locus YKL160W, strain elf1, stronger effect = lower value 0.914 | locus YKL190W, strain CNB1, stronger effect = lower value 0.996 | locus YLL001W, strain dnm1, stronger effect = lower value 0.929 | locus YLR039C, strain RIC1, stronger effect = lower value 0.771 | locus YLR058C, strain SHM2, stronger effect = lower value 0.995 | locus YLR102C, strain apc9, stronger effect = lower value 1.01 | locus YLR113W, strain HOG1, stronger effect = lower value 0.902 | locus YLR262C, strain YPT6, stronger effect = lower value 0.656 | locus YLR268W, strain sec22, stronger effect = lower value 0.894 | locus YLR330W, strain CHS5, stronger effect = lower value 0.977 | locus YLR342W, strain FKS1 (second series), stronger effect = lower value 0.991 | locus YLR370C, strain arc18, stronger effect = lower value 0.913 | locus YLR371W, strain rom2, stronger effect = lower value 0.941 | locus YLR384C, strain iki3, stronger effect = lower value 0.956 | locus YML016C, strain PPZ1, stronger effect = lower value 1 | locus YML032C, strain rad52, stronger effect = lower value 1.01 | locus YML124C, strain tub3, stronger effect = lower value 1 | locus YMR078C, strain ctf18, stronger effect = lower value 1 | locus YMR223W, strain ubp8, stronger effect = lower value 0.974 | locus YMR231W, strain pep5, stronger effect = lower value 0.981 | locus YMR307W, strain GAS1, stronger effect = lower value 0.721 | locus YNL067W, strain RPL9B, stronger effect = lower value 0.926 | locus YNL153C, strain GIM3, stronger effect = lower value 0.882 | locus YNL183C, strain NPR1, stronger effect = lower value 0.9 | locus YNL233W, strain BNI4, stronger effect = lower value 0.917 | locus YNL250W, strain rad50, stronger effect = lower value 0.94 | locus YNL271C, strain bni1, stronger effect = lower value 0.93 | locus YNL298W, strain CLA4, stronger effect = lower value 0.957 | locus YNL322C, strain KRE1, stronger effect = lower value 0.985 | locus YNR049C, strain mso1, stronger effect = lower value 0.939 | locus YNR052C, strain pop2, stronger effect = lower value 1.02 | locus YOL012C, strain htz1 0.346 | locus YOL147C, strain pex11, stronger effect = lower value 1 | locus YOR061W, strain CKA2, stronger effect = lower value 1 | locus YOR069W, strain VPS5, stronger effect = lower value 0.998 | locus YOR080W, strain dia2, stronger effect = lower value 0.988 | locus YOR136W, strain idh2, stronger effect = lower value 0.992 | locus YOR144C, strain elg1, stronger effect = lower value 0.998 | locus YOR231W, strain MKK1, stronger effect = lower value 0.89 | locus YOR316C, strain cot1, stronger effect = lower value 1 | locus YPL256C, strain CLN2, stronger effect = lower value 0.855 | locus YPR119W, strain clb2, stronger effect = lower value 1 | locus YPR141C, strain kar3, stronger effect = lower value 0.979 | locus YPR163C, strain tif3, stronger effect = lower value 0.964 | locus YPR167C, strain met16, stronger effect = lower value 0.999
